This passage reports inhibition results from ChEMBL document CHEMBL1961873, “Compounds: GSK PKIS; Assays: Nanosyn kinase panel” (2012).

Assay [1] has as its target Tyrosine-protein kinase Fyn (Homo sapiens) (UniProt P06241). To be noted: at 1 µM.
Assay [2] addresses Tyrosine-protein kinase HCK (Homo sapiens) (UniProt P08631). To be noted: at 0.1 µM.
The target is the same in assay [3]. To be noted: at 1 µM.
Assay [4] deals with Insulin-like growth factor 1 receptor (Homo sapiens) (UniProt P08069). To be noted: at 0.1 µM.
Assay [5] has the same target. To be noted: at 1 µM.
Assay [6] concerns the target Insulin receptor (Homo sapiens) (UniProt P06213). To be noted: at 0.1 µM.
For assay [7] the target is unchanged. To be noted: at 1 µM.
The target in assay [8] is Insulin receptor-related protein (Homo sapiens) (UniProt P14616). To be noted: at 0.1 µM.
The target is the same in assay [9]. To be noted: at 1 µM.
For assay [10], the target named is T1, Tyrosine-protein kinase ITK/TSK (Homo sapiens) (UniProt Q08881).
T1 sequence (whole entry): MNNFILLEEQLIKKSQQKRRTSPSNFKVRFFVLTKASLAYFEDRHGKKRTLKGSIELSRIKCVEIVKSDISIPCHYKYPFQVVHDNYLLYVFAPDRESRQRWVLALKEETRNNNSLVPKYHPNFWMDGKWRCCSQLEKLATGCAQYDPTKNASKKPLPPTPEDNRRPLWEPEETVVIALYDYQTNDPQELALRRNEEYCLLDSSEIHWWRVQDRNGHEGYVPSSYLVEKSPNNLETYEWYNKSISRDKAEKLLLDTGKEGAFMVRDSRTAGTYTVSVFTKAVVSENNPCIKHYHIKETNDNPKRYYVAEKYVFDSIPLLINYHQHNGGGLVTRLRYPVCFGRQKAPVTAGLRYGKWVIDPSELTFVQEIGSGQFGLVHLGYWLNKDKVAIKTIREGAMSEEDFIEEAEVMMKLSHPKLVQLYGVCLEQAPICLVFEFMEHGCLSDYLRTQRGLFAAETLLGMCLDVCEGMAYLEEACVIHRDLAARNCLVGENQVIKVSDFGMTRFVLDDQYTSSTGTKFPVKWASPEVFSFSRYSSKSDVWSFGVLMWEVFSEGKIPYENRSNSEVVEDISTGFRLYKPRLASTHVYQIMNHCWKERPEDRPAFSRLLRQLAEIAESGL
To be noted: at 0.1 µM.

Assay [11] addresses T1, Tyrosine-protein kinase ITK/TSK (Homo sapiens). To be noted: at 1 µM.
In assay [12] the target is Tyrosine-protein kinase JAK1 (Homo sapiens) (UniProt P23458). To be noted: at 0.1 µM.
Chain of Tyrosine-protein kinase JAK1 (Homo sapiens) (P23458 whole entry): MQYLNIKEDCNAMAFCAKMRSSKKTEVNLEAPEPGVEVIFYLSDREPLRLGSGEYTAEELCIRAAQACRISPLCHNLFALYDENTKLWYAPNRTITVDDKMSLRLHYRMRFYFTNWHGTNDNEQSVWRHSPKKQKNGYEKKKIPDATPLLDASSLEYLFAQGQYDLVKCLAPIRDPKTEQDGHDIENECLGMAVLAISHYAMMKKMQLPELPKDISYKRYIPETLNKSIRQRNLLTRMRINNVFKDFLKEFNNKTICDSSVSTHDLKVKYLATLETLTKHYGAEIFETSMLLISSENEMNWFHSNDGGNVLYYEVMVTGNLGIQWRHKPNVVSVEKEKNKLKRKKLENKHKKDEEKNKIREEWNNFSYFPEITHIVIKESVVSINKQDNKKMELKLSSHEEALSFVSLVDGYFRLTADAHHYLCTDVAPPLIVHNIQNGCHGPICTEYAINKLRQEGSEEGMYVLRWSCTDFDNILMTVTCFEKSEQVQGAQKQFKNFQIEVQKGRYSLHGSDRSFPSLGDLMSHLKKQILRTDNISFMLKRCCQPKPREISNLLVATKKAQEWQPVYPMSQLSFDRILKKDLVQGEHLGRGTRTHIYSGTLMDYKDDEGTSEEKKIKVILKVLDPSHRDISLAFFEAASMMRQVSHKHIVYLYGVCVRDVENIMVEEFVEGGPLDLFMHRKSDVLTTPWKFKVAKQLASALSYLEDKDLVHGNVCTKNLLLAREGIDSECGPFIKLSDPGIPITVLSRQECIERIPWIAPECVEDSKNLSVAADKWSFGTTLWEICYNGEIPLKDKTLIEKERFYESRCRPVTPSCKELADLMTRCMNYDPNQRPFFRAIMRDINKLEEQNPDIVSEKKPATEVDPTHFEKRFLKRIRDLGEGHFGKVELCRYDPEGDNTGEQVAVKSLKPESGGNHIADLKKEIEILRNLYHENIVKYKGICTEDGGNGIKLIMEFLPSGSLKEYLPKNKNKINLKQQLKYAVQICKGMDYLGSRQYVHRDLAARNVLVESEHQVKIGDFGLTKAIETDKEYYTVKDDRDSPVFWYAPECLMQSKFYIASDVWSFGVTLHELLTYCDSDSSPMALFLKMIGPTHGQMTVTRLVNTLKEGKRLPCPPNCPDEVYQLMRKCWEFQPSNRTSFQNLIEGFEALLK
Assay [13] has the same target. To be noted: at 1 µM.
Assay [14] concerns the target Tyrosine-protein kinase JAK2 (Homo sapiens) (UniProt O60674). To be noted: at 0.1 µM.
Assay [15] has the same target. To be noted: at 1 µM.
Assay [16] has as its target T2, Tyrosine-protein kinase JAK3 (Homo sapiens) (UniProt P52333).
T2 sequence (whole entry): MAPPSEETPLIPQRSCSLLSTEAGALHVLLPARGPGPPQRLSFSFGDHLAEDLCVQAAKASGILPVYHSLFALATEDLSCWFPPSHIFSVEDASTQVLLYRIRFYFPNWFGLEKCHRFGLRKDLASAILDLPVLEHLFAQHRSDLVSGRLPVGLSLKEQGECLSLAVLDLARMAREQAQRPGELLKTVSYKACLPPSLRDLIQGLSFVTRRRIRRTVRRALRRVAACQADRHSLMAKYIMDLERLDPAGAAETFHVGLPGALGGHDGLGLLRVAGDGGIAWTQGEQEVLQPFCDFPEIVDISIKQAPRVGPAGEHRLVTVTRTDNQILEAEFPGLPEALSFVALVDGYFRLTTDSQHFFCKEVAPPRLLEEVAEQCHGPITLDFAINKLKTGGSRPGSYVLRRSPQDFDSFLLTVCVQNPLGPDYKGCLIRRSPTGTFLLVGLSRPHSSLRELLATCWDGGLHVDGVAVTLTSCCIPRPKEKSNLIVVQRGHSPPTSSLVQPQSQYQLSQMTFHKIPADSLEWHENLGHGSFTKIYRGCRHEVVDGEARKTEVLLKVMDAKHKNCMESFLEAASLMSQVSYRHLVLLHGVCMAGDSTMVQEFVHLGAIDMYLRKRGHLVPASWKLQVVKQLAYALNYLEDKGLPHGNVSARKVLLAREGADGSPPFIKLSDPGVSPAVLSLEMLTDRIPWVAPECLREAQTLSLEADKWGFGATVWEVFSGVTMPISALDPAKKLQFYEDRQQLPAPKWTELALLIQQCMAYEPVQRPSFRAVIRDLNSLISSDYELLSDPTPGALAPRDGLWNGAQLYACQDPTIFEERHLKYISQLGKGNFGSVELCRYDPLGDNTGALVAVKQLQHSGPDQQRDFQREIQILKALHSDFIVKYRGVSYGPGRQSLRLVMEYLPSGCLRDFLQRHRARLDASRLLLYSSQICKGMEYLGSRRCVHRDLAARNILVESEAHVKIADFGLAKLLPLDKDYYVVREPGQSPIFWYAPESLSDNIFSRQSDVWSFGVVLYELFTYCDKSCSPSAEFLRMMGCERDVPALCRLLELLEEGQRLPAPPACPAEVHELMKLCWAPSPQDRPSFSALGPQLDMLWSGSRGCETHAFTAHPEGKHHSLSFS
To be noted: at 0.1 µM.

Assay [17] concerns the target T2, Tyrosine-protein kinase JAK3 (Homo sapiens). To be noted: at 1 µM.
The target of assay [18] is Vascular endothelial growth factor receptor 2 (Homo sapiens) (UniProt P35968). To be noted: at 0.1 µM.
Chain of Vascular endothelial growth factor receptor 2 (Homo sapiens) (P35968 whole entry): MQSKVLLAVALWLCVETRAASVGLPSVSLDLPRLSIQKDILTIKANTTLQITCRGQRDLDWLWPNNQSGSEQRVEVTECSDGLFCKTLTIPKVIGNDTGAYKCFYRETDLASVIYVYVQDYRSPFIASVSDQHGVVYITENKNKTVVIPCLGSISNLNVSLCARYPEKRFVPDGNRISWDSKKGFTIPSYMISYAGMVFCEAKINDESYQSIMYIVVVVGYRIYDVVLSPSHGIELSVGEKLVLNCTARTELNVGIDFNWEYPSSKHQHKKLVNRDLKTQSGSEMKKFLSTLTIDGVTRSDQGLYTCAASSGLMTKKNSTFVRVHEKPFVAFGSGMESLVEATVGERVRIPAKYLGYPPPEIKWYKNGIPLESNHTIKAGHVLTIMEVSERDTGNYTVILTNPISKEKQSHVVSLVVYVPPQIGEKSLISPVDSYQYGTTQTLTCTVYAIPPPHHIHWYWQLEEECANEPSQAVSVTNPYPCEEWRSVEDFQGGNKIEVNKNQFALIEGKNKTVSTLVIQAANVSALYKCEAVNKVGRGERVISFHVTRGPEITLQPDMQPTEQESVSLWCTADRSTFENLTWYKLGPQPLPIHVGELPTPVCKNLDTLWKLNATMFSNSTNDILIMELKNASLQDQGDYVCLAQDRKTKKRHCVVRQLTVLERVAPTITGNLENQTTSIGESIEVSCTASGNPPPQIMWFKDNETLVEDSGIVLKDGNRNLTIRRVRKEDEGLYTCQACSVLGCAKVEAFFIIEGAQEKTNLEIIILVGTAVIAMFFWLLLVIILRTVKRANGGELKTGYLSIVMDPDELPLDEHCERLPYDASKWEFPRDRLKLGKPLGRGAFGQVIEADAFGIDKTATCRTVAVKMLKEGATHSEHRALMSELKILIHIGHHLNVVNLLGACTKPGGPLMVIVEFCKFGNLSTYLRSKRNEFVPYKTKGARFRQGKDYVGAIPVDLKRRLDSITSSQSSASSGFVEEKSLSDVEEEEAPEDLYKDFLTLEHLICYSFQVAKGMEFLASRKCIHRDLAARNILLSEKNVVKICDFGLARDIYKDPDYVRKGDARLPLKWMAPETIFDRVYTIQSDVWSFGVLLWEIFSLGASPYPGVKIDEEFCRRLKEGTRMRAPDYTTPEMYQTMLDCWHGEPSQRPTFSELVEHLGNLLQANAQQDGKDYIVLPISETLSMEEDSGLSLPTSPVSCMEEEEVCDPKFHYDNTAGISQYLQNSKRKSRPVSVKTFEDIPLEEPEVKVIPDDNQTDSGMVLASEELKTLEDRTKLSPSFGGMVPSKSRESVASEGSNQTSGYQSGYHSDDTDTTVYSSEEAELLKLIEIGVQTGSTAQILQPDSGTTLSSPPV
For assay [19] the target is unchanged. To be noted: at 1 µM.
The target of assay [20] is Mast/stem cell growth factor receptor Kit (Homo sapiens) (UniProt P10721). To be noted: at 0.1 µM.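 Further: values are mean inhibition of KIT, from the GSK PKIS dataset.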

Chain of Tyrosine-protein kinase JAK2 (Homo sapiens) (O60674 whole entry): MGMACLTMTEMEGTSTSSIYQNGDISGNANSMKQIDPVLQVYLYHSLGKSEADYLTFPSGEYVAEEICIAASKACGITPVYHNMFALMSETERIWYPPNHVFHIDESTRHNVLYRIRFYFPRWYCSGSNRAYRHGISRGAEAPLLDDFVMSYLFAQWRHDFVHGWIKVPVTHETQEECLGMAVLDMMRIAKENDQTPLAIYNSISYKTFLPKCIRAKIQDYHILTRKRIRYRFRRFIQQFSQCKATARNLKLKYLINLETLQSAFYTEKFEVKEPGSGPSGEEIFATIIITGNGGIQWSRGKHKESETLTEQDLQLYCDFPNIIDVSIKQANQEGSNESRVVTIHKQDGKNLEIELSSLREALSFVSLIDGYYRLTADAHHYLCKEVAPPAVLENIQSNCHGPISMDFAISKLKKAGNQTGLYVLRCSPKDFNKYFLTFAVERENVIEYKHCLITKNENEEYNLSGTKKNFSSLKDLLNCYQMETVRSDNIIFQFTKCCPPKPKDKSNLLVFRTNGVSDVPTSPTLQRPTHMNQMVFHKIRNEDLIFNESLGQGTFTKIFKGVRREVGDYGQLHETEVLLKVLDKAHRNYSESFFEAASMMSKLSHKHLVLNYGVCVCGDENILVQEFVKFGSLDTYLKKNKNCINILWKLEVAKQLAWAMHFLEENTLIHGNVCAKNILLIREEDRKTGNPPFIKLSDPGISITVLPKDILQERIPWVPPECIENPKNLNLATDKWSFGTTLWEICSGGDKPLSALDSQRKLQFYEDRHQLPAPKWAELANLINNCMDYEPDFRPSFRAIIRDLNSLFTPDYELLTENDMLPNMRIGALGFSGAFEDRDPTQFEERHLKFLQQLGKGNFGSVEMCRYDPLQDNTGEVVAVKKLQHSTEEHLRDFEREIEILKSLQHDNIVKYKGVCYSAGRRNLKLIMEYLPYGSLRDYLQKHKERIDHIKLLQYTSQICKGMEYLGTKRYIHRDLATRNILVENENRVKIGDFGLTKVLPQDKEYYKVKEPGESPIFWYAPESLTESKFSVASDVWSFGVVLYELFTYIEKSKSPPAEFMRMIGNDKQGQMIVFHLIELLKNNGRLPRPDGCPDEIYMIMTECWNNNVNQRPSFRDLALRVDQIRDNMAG
Chain of Tyrosine-protein kinase HCK (Homo sapiens) (P08631 2-526 limits assumed): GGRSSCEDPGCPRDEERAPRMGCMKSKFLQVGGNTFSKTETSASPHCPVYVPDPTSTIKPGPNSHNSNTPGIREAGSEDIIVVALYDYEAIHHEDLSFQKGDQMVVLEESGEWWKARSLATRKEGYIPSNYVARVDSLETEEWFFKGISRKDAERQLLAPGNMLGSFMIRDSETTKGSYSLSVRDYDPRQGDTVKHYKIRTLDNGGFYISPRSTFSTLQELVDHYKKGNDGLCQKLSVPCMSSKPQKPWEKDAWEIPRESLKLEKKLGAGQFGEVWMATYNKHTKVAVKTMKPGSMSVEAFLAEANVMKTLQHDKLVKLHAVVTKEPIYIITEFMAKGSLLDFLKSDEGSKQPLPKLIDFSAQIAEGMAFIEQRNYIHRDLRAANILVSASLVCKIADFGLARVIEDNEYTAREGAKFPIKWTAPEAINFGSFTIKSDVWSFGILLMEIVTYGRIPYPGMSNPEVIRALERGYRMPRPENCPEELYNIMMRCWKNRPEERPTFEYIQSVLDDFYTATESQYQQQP
Chain of Tyrosine-protein kinase Fyn (Homo sapiens) (P06241 2-537 limits assumed): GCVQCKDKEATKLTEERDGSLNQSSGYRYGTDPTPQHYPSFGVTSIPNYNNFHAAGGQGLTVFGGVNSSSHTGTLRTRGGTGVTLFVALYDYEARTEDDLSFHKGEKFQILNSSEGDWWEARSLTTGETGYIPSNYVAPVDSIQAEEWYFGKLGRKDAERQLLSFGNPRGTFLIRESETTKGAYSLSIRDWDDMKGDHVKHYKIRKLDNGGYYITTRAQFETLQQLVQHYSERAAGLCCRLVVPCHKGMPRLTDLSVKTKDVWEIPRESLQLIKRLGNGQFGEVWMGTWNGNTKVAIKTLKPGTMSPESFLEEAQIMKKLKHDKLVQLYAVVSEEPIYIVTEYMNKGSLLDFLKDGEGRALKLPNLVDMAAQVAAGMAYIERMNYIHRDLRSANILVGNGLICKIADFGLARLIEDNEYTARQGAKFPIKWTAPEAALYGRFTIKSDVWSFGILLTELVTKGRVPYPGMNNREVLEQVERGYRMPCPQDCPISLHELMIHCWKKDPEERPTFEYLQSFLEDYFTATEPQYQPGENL

As a reminder, the inhibition is the change of the read-out against control, counted positive when it falls. Take `Cc1cccc(Nc2ncc(-c3ccccc3)o2)c1`: the inhibition stood at 8.62% in assay [1]; 4.6% in [2]; 10.2% in assay [3]; 4.44% in assay [4]; 1.6% in assay [5]; 3.27% in [6]. The inhibition was determined as 2.89% in [7]; 2.57% in [8]; 1.2% in assay [9]; 2.38% in assay [10]; 3.08% in assay [11]; 2.19% in assay [12]. Moreover, the inhibition in [13] was 0.42%; in assay [14], 2%; in [15], 2.63%; in [16], -0.81%; in assay [17] it was -0.44%; in assay [18], 4.96%. For the same molecule, the values for the inhibition in assay [19] and in assay [20] were 21.3% and 38.5%, respectively.
Consider `COc1cc(/C=N/Nc2ncnc3[nH]ncc23)ccc1O`, for which the inhibition in assay [1] was 41.2%; in assay [2], 11.1%; in assay [3] it was 54.2%; in assay [4], 3.46%; in assay [5], 12.5%; in assay [6], 5.52%. In addition, the inhibition in assay [7] was 15.3%; in assay [8], 3.28%; in assay [9], 3.65%; in assay [10], 1.29%; in assay [11], 7.65%; in assay [12], 8.12%. In addition, the inhibition in [13] is 9.29%; in [14], 1.72%; in assay [15] it was 4.07%; in [16], -1.64%; in assay [17], 2.59%; in [18] it was 10.3%. For the same molecule, the inhibition in assay [19] is 45.6%; in assay [20], 11.4%.
`COc1ccc(-c2oc3ncnc(N)c3c2-c2ccc(NC(=O)Nc3cc(C(F)(F)F)ccc3F)cc2)cc1`: the inhibition came out at 52.1% in assay [1]; 31% in assay [2]; 86.1% in assay [3]; 4.58% in [4]; 7.94% in assay [5]; 4.98% in assay [6]. Moreover, the inhibition turned out to be 27.2% in [7]; 1.97% in [8]; 6.8% in assay [9]; 5.01% in assay [10]; 40.8% in assay [11]; 14.6% in [12]. Also, the inhibition in [13] was 43.3%; in [14], 2.04%; in assay [15] it was 14.4%; in assay [16], 1.04%; in [17] it was 3.12%; in assay [18], 75.4%. Further, the values for the inhibition in [19] and in assay [20] were 73.7% and 37.9%, respectively.
For the molecule `Cc1ccc(O)cc1Nc1ccnc2cc(-c3ccccn3)ccc12`, the inhibition in assay [1] was found to be 88.5%; in assay [2] it was 70.9%; in [3] it was 87.9%; in assay [4] it was 5.77%; in [5] it was 4.82%; in assay [6] it was 5.4%. The inhibition in assay [7] is 5.51%; in assay [8], 5.36%; in assay [9] it was 3.66%; in assay [10] it was 1.62%; in [11], 2.42%; in assay [12], 7.02%. For the same molecule, the inhibition in assay [13] is 3.25%; in assay [14] it was 2.62%; in [15], 3.62%; in assay [16], -1.06%; in [17], 0.79%; in [18], 78.6%. The inhibition in assay [19] stood at 93.5%; in assay [20], 10.4%.
On to `O=C(O[C@H]1CN[C@H](C#Cc2cc3ncnc(Nc4ccc(Cc5ccccc5)cc4)c3s2)C1)N1CCOCC1`, for which the inhibition in [1] is 5.81%; in assay [2] it was 1.46%; in assay [3], 6.92%; in assay [4], -3.02%; in assay [5], -1.17%; in [6], -0.74%. In addition, the inhibition in [7] is -2.74%; in assay [8], 0.8%; in assay [9], 1.05%; in assay [10] it was -0.73%; in assay [11] it was 0.7%; in [12], 0.98%. Besides, the inhibition is 1.8% in assay [13]; -0.09% in assay [14]; -0.66% in assay [15]; -2.28% in [16]; -1.16% in [17]; -0.84% in assay [18]. In addition, the inhibition amounted to 5.75% in assay [19] and 2.78% in assay [20].
Consider `COc1cc2ncn(-c3cc(OCc4ccccc4C(F)(F)F)c(C(=O)N(C)C)s3)c2cc1OC`, for which the inhibition is 8.11% in assay [1]; 2.13% in assay [2]; 10.1% in [3]; 1.61% in assay [4]; -0.15% in [5]; 2.79% in assay [6]. The inhibition in [7] was 1.7%; in assay [8] it was -2.24%; in [9] it was -0.76%; in assay [10], 0.81%; in [11], 1.76%; in assay [12], -1.58%. For the same molecule, the inhibition in [13] is 8.12%; in [14] it was 0.32%; in [15], -0.19%; in assay [16], -0.48%; in assay [17], 14.7%; in assay [18] it was 6.67%. Further, the inhibition in [19] was found to be 27.5%; in [20] it was 0.26%.
As for `FC(F)(F)c1cccc(-c2nn3ncccc3c2-c2ccnc(Nc3ccc4c(c3)OCCO4)n2)c1`, the inhibition was 48.1% in [1]; 5.43% in [2]; 31.2% in [3]; -0.53% in [4]; 1.37% in assay [5]; -1.37% in assay [6]. In addition, the inhibition is 3.05% in assay [7]; 0.31% in assay [8]; 1.27% in [9]; 0.97% in assay [10]; 2.97% in assay [11]; -1.29% in assay [12]. In addition, the inhibition in assay [13] is -0.53%; in [14] it was 0.96%; in assay [15], 1.37%; in assay [16], -0.61%; in assay [17] it was 0.66%; in [18], 12.6%. In addition, the inhibition in assay [19] was 49.6%; in assay [20], 2.36%.
